Measurements published in PubChem BioAssay AID793 (The Scripps Research Institute Molecular Screening Center, 2007).
The whole screen tested about 140,000 compounds, of which about 1,400 (1%) were called active. No stated cut-off is given here; in the data, active means inhibition above about 17%; inactive means the rest. Only a selection was taken, and actives are over-represented in it overall.

The molecules below were run against Neuropeptide Y receptor type 2 (Homo sapiens) (UniProt P49146) (assay: NPY-Y2 receptor antagonists, primary screen, cell-based (AID 793;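 further: 0% = vehicle with agonist challenge and 100% = reference antagonist with challenge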)). Settings: NPY-Y2 expressing cells, antagonist mode; at 2.7 µM; active compounds read high.
Chain of Neuropeptide Y receptor type 2 (Homo sapiens) (P49146 whole entry, looked up): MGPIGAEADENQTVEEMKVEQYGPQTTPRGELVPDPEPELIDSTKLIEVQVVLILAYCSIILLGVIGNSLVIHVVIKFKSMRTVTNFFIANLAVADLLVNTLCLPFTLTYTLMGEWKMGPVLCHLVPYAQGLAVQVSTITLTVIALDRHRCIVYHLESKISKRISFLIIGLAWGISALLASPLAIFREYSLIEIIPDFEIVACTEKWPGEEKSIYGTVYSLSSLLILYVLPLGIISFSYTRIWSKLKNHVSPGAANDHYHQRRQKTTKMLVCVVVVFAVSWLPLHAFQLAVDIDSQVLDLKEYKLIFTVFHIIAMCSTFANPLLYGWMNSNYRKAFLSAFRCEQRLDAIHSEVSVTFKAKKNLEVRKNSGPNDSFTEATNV

inhibition, active:
COC(=O)c1ccc(CSc2nc3cc(Cl)ccc3o2)cc1 21.5%
Cc1ccc(/C=N/NC(=O)c2sccc2OCc2ccc(F)cc2)cc1 25.7%
COc1ccc(NC(=O)/C(Cl)=C(/Cl)S(=O)Cc2ccc(C)cc2)cn1 (stereo not given) 52%
COc1ccc(-c2cc(C(=O)n3cnc4ccccc43)c3ccccc3n2)cc1 58.8%
COc1ccc(-c2oc3ncn(Cc4ccco4)c(=N)c3c2-c2ccc(OC)cc2)cc1 18.1%
Cc1cc(C)c2c(-n3cccc3)c(NC(=O)OCc3ccccc3)sc2n1 24.7%
CCN1CCN(c2ccc([N+](=O)[O-])cc2C(=O)c2ccc(Cl)cc2)CC1 22.2%
Cc1ccccc1OC(=O)Cn1c(C(F)(F)F)nc2ccccc21 20.2%
CC12CN(Cc3ccccc3)CC(C)(CN(Cc3ccccc3)C1)C2=NO 28.4%
Cc1ccc(C2=NN(C)c3nc4ccccc4n3C2)cc1 18.8%

inhibition, inactive:
O=C(/C=C/c1ccc(F)cc1)NC(=S)NNC(=O)c1cccnc1 2.46%
Cc1[nH]c2ccccc2c1C(=O)COC(=O)c1c(-c2ccccc2)noc1C -0.4%
Cc1ccc(S(=O)(=O)NNC(=O)Nc2cccc3ccccc23)cc1 1.93%
CCCCC1S/C(=N/N=C/c2cccs2)NC1=O (stereo not given) 2.47%
O=C(Cn1nc(CNc2ccc(Cl)cc2)[n+]2c1CCCCC2)c1ccc(Cl)cc1 0.53%
CCOC(=O)COc1ccc([N+](=O)[O-])cc1 1.59%
CC(=O)NC(C)c1nc2ccccc2n1Cc1ccccc1F (stereo not given) 2.02%
COc1ccc(Cl)cc1NC(=O)COC(=O)C(CC(C)C)N1C(=O)C2CC=CCC2C1=O (stereo not given) 3.69%
Cc1cc2c(c(=O)n1C)C(C(C)C)C(C#N)=C(N)O2 (stereo not given) -0.27%
Cc1cccc(OCCNC(=O)CSc2ccc(C(F)(F)F)cc2[N+](=O)[O-])c1 12.7%
O=C(CCN1C(=O)c2ccccc2C1=O)NNC(=O)c1ccc(Cl)cc1Cl 0.71%
O=C(CC(=O)N/N=C\c1cccc(Cl)c1Cl)NCc1ccccc1 13.3%
O=C(c1cncc(Br)c1)N1CCN(c2ccc([N+](=O)[O-])cc2)CC1 0.95%
C(=C\c1ccccc1)/CSc1nnc(-c2cccnc2)n1Cc1ccco1 7.64%
CN(C)CCNC(=O)/C(=C/c1cccc([N+](=O)[O-])c1)NC(=O)c1ccccc1 1.28%
CCOc1ccc(NC(=S)NC(=O)/C=C/c2ccc(OC)cc2)c([N+](=O)[O-])c1 0.55%
COc1ccc(/C=N/N=C/c2c[nH]c(=O)c(C#N)c2Nc2ccccc2)cc1 3.81%
COc1cccc(NC(=O)CC(c2ccc(OC(C)C)cc2)c2ccccc2OC)c1 (stereo not given) 4.56%
Cc1ccc(C)c2[nH]c(=O)c(CCNC(=O)c3cccs3)cc12 2.37%
S=C(NCC1COc2ccccc2O1)Nc1ccc(Br)cc1 (stereo not given) 6.55%
Cc1ccc(C(=O)CS(C)(=O)=O)cc1 4.03%
COc1ccc(/C=C(/CC(=O)Nc2ccc(C)cc2)c2nc3ccccc3s2)cc1 3.93%
Cc1nc2nc3c(cn2n1)C(=O)CC(c1ccccc1)C3 (stereo not given) 2.84%
Cc1ccc(N/N=C2\COC(C)(C)CC2=O)cc1 1.13%
COC(=O)c1ccc(CSc2nncn2C)cc1 3.48%
O=C(NCc1cccnc1)c1ccc(CS(=O)(=O)c2ccc(Br)cc2)o1 -0.12%
CCCc1cc(=O)[nH]c(SCc2cc(=O)oc3c(C)c(C)ccc23)n1 6.69%
O=C(CNC(c1ccccc1)c1ccccc1)Nc1ccc(F)cc1 7.16%
CCOc1ccc(NC(=O)c2ccc(CSc3nnnn3C)cc2)cc1 1.22%
Cc1nc2c(C(=O)NCc3cccs3)cnn2c(C)c1Cc1ccc(F)cc1 11.8%
COc1ccc(/C=N/NC(=O)c2ccccc2)cc1OS(=O)(=O)c1ccccc1 0.26%
O=C1CCCC(O)=C1C=NCCc1ccccc1 1.66%
NC(=O)COc1ccc2c3c(c(=O)oc2c1)CCCCC3 0.83%
O=C(NCCCO)/C(=C\C=C\c1ccccc1)NC(=O)c1ccccc1Cl 1.12%
CCCCCNC(=O)c1cccnc1SCC(=O)Nc1ccccc1OC 1.23%
COc1ccc(Cl)cc1-n1c(C)cc(C(=O)OCC(=O)N2CC(=O)Nc3ccccc32)c1C -0.44%
COc1ccc(OCCCC(=O)NCCc2ccccc2)cc1 4.05%
Cc1cc(C)n(CC(O)CN(c2ccccc2)S(=O)(=O)c2ccc3ccccc3c2)n1 (stereo not given) -0.03%
Cc1ccc(S(=O)(=O)c2ccc(Cl)cc2)cc1S(=O)(=O)NC(C(=O)O)C(C)C (stereo not given) -0.6%
CCOc1ccc(C(=O)Nc2nccs2)cc1[N+](=O)[O-] -0.69%
COc1ccc(C(CC(=O)O)NC(=O)Cc2ccccc2)cc1 (stereo not given) 0.31%
COCCNC(=O)C(c1ccc(C)o1)N(Cc1ccccc1)C(=O)Cn1nnc2ccccc21 (stereo not given) 2.71%
COC(=O)c1cc(C(=O)CSc2nc(C)cc(C)n2)ccc1O 4.06%
O=C(c1ccc(CSc2ccccc2)cc1)N1CCCCCC1 4.41%
Cc1cccc(C)c1NC(=O)C(c1ccccc1)N1CC(=O)Nc2ccccc21 (stereo not given) 1.93%
CCC1S/C(=N/N=C/c2ccco2)NC1=O (stereo not given) 2.82%
OCCCN1c2ccccc2Nc2nnc(-c3ccccc3)cc21 3.77%
Cc1ccc(OCC(=O)Nn2cnc3ccccc32)cc1 2.86%
CNC(=S)NNC(=O)c1sccc1OCc1ccccc1 -0.16%
CCOc1ccccc1NC(=O)CCc1ccc(C)o1 1.25%
